According to the supplement of paper PMC12282887:
± gives the standard deviation of the averaged measurements.

How the values were obtained:
Experiment in all cases: promoter activity interaction Z-score (Lux/OD deviation from empty-vector control); higher = stronger promoter induction by the compound
[1] = system: E. coli BW25113 robp lux reporter
In short: (§1)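 Four 1:2 dilutions of each compound were tested in biological duplicates on E. coli BW25113 carrying low-copy luxCDABE promoter reporters, either wild type or deleted for one of three genes. Cultures of 40 µl LB Lennox in 384-well plates were kept at 37°C and read for OD600 and luminescence every 30 min for 12 h. Integration windows were 0–8 h for wild type and 1–9 h for deletion strains, and wells under 10% of the median growth value were discarded. The score is a Z-transformed residual of growth-normalised luminescence relative to a control fit.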

[2] = system: E. coli BW25113 soxSp lux reporter
In short: as §1

[3] = system: E. coli BW25113 tolCp lux reporter
In short: as §1

[4] = 22.5 µg/ml, genetic background: wild type
[5] = 22.5 µg/ml, genetic background: ΔmarA
[6] = 22.5 µg/ml, genetic background: Δrob
[7] = 22.5 µg/ml, genetic background: ΔsoxS
[8] = 45 µg/ml, genetic background: wild type
[9] = 45 µg/ml, genetic background: ΔmarA
[10] = 45 µg/ml, genetic background: Δrob
[11] = 45 µg/ml, genetic background: ΔsoxS
[12] = 90.1 µg/ml, genetic background: wild type
[13] = 90.1 µg/ml, genetic background: ΔmarA
[14] = 90.1 µg/ml, genetic background: Δrob
[15] = 90.1 µg/ml, genetic background: ΔsoxS
[16] = 180.2 µg/ml, genetic background: wild type
[17] = 180.2 µg/ml, genetic background: ΔmarA
[18] = 180.2 µg/ml, genetic background: Δrob
[19] = 180.2 µg/ml, genetic background: ΔsoxS

SMILES: CC(=O)Oc1ccccc1C(=O)O [Acetylsalicylic acid]
- promoter activity interaction Z-score [1, 4]: 0.17 ± 0.36
- promoter activity interaction Z-score [1, 5]: -0.635 ± 0.24
- promoter activity interaction Z-score [1, 6]: 0.299 ± 0.26
- promoter activity interaction Z-score [1, 7]: -0.394 ± 1.1
- promoter activity interaction Z-score [1, 8]: 0.406 ± 0.86
- promoter activity interaction Z-score [1, 9]: 0.328 ± 0.074
- promoter activity interaction Z-score [1, 10]: 0.109 ± 1.1
- promoter activity interaction Z-score [1, 11]: 0.454 ± 0.65
- promoter activity interaction Z-score [1, 12]: -0.235 ± 0.3
- promoter activity interaction Z-score [1, 13]: 0.332 ± 0.19
- promoter activity interaction Z-score [1, 14]: -0.142 ± 0.65
- promoter activity interaction Z-score [1, 15]: 0.2 ± 0.77
- promoter activity interaction Z-score [1, 16]: -0.797 ± 0.23
- promoter activity interaction Z-score [1, 17]: -0.595 ± 0.25
- promoter activity interaction Z-score [1, 18]: -0.635 ± 0.52
- promoter activity interaction Z-score [1, 19]: -0.507 ± 0.57
- promoter activity interaction Z-score [2, 4]: 0.245 ± 0.03
- promoter activity interaction Z-score [2, 5]: 0.396 ± 0.012
- promoter activity interaction Z-score [2, 6]: 0.336 ± 0.03
- promoter activity interaction Z-score [2, 7]: 0.386 ± 0.52
- promoter activity interaction Z-score [2, 8]: 0.214 ± 0.2
- promoter activity interaction Z-score [2, 9]: 0.405 ± 0.076
- promoter activity interaction Z-score [2, 10]: 0.388 ± 0.19
- promoter activity interaction Z-score [2, 11]: 0.494 ± 0.84
- promoter activity interaction Z-score [2, 12]: 0.119 ± 0.042
- promoter activity interaction Z-score [2, 13]: 0.218 ± 0.23
- promoter activity interaction Z-score [2, 14]: 0.406 ± 0.2
- promoter activity interaction Z-score [2, 15]: 0.157 ± 0.64
- promoter activity interaction Z-score [2, 16]: 0.054 ± 0.12
- promoter activity interaction Z-score [2, 17]: 0.327 ± 0.073
- promoter activity interaction Z-score [2, 18]: 0.525 ± 0.097
- promoter activity interaction Z-score [2, 19]: 0.502 ± 1.1
- promoter activity interaction Z-score [3, 4]: 0.458 ± 0.6
- promoter activity interaction Z-score [3, 5]: -1.26 ± 1.6
- promoter activity interaction Z-score [3, 6]: -0.642 ± 0.11
- promoter activity interaction Z-score [3, 7]: 0.238 ± 0.11
- promoter activity interaction Z-score [3, 8]: 0.0937 ± 0.17
- promoter activity interaction Z-score [3, 9]: 0.783 ± 0.48
- promoter activity interaction Z-score [3, 10]: 0.602 ± 0.1
- promoter activity interaction Z-score [3, 11]: 0.898 ± 0.65
- promoter activity interaction Z-score [3, 12]: 0.202 ± 0.78
- promoter activity interaction Z-score [3, 13]: 1.21 ± 0.39
- promoter activity interaction Z-score [3, 14]: 1.08 ± 0.51
- promoter activity interaction Z-score [3, 15]: 1.29 ± 0.033
- promoter activity interaction Z-score [3, 16]: -0.456 ± 0.15
- promoter activity interaction Z-score [3, 17]: -0.659 ± 0.06
- promoter activity interaction Z-score [3, 18]: 1.91 ± 0.78
- promoter activity interaction Z-score [3, 19]: 2.01 ± 0.4
